The list is not random: actives were taken first. Their share in the collection is about 4.3%.
NALP1 inh: inhibitors of NALP1 inflammasome in yeast. inhibition, % at 10 µM. S. cerevisiae NALP1/ASC/caspase-1 growth, X-gal OD620, 72 h. hit rate 0.61% among 280,000. AID 2071; in the data active means inhibition mostly above about 24%, no sharp cut-off; inactive means mostly below about 32%
GRIN3A LBD mod: modulates the human NR3A ligand-binding domain. NR3A LBD differential scanning fluorimetry, Tm shift; 0% = protein alone, 100% = glycine-bound protein. Tm shift relative to glycine control, % at 25 µM. hit rate 2.5% among 340,000. AID 1259313;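 active means melting temperature shift of at least 10% of the positive control shift, at one fixed dose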
dFosB activator: enhances mouse delta FosB homodimer DNA binding; hit rate 0.99% among 340,000; activation, % at 25 µM; purified delta FosB, TAMRA-CDK5 oligo fluorescence polarization; percent of positive-control signal above neutral wells; P13346;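 active means mean activation above about 17%, with every replicate also reaching it, limit read from the data, passing the limit was not always enough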
Target sequence (P13346 whole entry, looked up): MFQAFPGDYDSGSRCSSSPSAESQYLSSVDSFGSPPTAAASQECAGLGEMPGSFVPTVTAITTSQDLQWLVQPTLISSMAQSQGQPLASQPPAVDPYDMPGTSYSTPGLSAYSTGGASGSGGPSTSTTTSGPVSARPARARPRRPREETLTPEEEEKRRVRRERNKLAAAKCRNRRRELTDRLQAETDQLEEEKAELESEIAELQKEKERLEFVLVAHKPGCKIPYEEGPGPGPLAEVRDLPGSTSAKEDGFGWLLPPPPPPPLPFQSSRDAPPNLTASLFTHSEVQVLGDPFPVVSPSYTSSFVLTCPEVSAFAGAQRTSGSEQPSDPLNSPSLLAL
UBC13 inh: inhibitors of human UBC13 polyubiquitin chain formation. TR-FRET. hit rate 0.47% among 330,000. AID 485273. inhibition, % at 20 µM; in the data active means inhibition above about 45%, passing the limit was not always enough
Target sequence (P61088 whole entry, looked up): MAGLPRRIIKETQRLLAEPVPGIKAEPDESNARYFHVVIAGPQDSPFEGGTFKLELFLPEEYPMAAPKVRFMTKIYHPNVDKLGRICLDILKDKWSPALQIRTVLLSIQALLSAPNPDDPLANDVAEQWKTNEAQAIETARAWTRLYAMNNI
Yeast superoxide: lowers age-related superoxide in aged yeast cells | S. cerevisiae aged cells, superoxide DHE fluorescence; hits give low values | superoxide response (% of plate mean), % at 10 µM | hit rate 0.18% among 330,000 | AID 2690;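 active means superoxide response under a set limit, about three screen SD below normal, cut at about 65% in these data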;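 further: yeast aged for seven days with compound at 30 °C before DHE staining; 100% = average MFI of all compound-treated wells on the plate with controls excluded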
Starred values were filed as active, the others as inactive; ? = inconclusive; nt = no result given.

SMILES | NALP1 inh | GRIN3A LBD mod | dFosB activator | UBC13 inh | Yeast superoxide
O=C(Nc1ccc(F)cc1F)c1ccc(S(=O)(=O)N2CCCCC2)cc1 | 19.7 | -1.6 | -8.3 | -6.9 | 110.6
N#Cc1cc(-c2ccccc2)nc(N2CCNCC2)n1 | -3.9 | 10.9* | -9.7 | 4.7 | 112.3
O=C(COC(=O)c1c[nH]c(=O)[nH]c1=O)Nc1ccccc1Br | -12.1 | 1.6 | -4.8 | -4.3 | 95.6
COc1ccc(NC(=O)COC(=O)c2ccc(S(=O)(=O)N(C)c3ccccc3OC)cc2)cc1OC | -1.3 | -1.0 | -8.6 | 4.2 | 73.9
CCc1cccc(NC(=O)C2CCN(S(=O)(=O)c3ccc4[nH]c(=O)ccc4c3)CC2)c1 | 1.6 | 1.1 | -2.1 | -3.6 | 78.2
CC(=O)Nc1ccc(NC(=O)c2ccc(NS(=O)(=O)c3cc(C(C)(C)C)ccc3C)cc2)cc1 | 7.0 | 17.5* | ? | 3.3 | 89.7
COc1ccc(/C=C(/NC(=O)c2ccco2)C(=O)NCc2ccco2)cc1OC | 2.4 | 1.8 | -8.9 | -10.6 | 106.0
Cc1cccc(-c2ccc(NC(=O)C3CCN(CC4CC4)CC3)cc2)c1 | 20.0 | 1.4 | 0.1 | 24.0 | 100.8
Oc1ccccc1C=NNc1nc2ccccc2s1 | nt | 30.6* | -4.7 | nt | nt
O=[N+]([O-])c1ccc(/C=N/Nc2nc(-c3ccccc3)c3cc(Br)ccc3n2)o1 | 25.1 | -7.0 | 22.9* | -60.6 | 91.2
O=C(OCc1ccccc1)N(CCF)c1cn(Cc2ccccc2)c(=O)n(Cc2ccccc2)c1=O | nt | 0.8 | -3.0 | nt | nt
COc1cc(CNC[C@H]2O[C@@H](n3cnc(C(N)=O)n3)[C@H](O)[C@@H]2O)ccc1OCc1cccc(Cl)c1 | nt | -1.0 | -0.4 | nt | nt
COc1ccc(/C=C/C(=O)Nc2ccc(OC)nc2)cc1 | 37.2 | 26.1* | -1.9 | -31.6 | 77.0
O=c1[nH]cc(F)c(=O)[nH]1 | 115.5* | 0.8 | -3.1 | nt | 85.7
COc1ccc(NC(=O)c2cn(-c3ccccc3)nc2-c2cc3ccccc3o2)cc1 | 7.4 | 10.7* | -4.6 | 6.1 | 93.5
O=C(Nc1ccc(S(=O)(=O)Nc2ccccc2F)cc1)N1CCCCC1 | 9.5 | -1.3 | 0.0 | -11.0 | 99.9
NS(=O)(=O)c1ccc(NC(=O)c2cc(-c3ccccc3O)n[nH]2)cc1 | 16.9 | 34.2* | -5.5 | 3.3 | 112.8
COc1ccccc1-c1sc2ccccc2c1-c1ccc(OCCN2CCCCC2)cc1 | nt | 7.4 | ? | nt | 83.2
C=C(C)COc1ccc(-c2[nH]ncc2Oc2ccccc2OC)c(O)c1 | 9.2 | 15.7* | -17.5 | 30.0 | 105.9
O=C(/C=C/c1ccccc1)c1ccccc1 | 14.7 | 1.3 | 1.6 | -1.1 | 103.2
COc1ccc(NC(=S)NC(NC(=O)c2cccc(C)c2)C(Cl)(Cl)Cl)c([N+](=O)[O-])c1 (stereo not given) | 10.3 | 10.1* | -0.3 | -16.2 | 99.3
O=C(N/N=C/c1ccccn1)c1cc(-c2cccc3ccccc23)n[nH]1 | 15.6 | -13.8 | -24.0 | -10.4 | 104.9
O=C(O)CCCCCn1c(SCC(=O)c2ccc(O)c(O)c2)nc2ccsc2c1=O | 23.1 | 1.5 | -4.5 | 1.6 | 108.2
O=C(Nc1ccc(NC(=O)c2cccs2)cc1)c1ccc(Br)o1 | 12.9 | 24.3* | 4.9 | 2.8 | 99.0
CC/C(O)=C1\C(=O)CCCC1=NCc1nc2ccccc2[nH]1 | -15.2 | 0.9 | -13.3 | -1.8 | 127.3
SMILES | NALP1 inh | GRIN3A LBD mod | dFosB activator | UBC13 inh | Yeast superoxide
Nc1nonc1-n1nnc(C(=O)N/N=C/c2cccc(Cl)c2)c1CSc1ccc(Cl)cc1 | 4.4 | 33.2* | 12.7 | 0.0 | 104.4
Fc1ccc(Nc2nc(-c3cccnc3)cs2)cc1 | 4.6 | -3.0 | 1.6 | -2.9 | 95.0
O=C(NC(NC(=S)Nc1ccccc1Cl)C(Cl)(Cl)Cl)c1cccc(Cl)c1 (stereo not given) | 9.3 | 12.6* | -21.4 | -3.1 | 117.2
CCOc1ccc(NC(=O)Nc2cccc(C(=O)O)c2)cc1 | -2.9 | -12.5 | 1.4 | -11.2 | 104.6
CCn1c(SCC(=O)Nc2ccc3c(c2)OCCO3)nnc1C1CC1 | 26.0 | -0.1 | 6.0 | 6.0 | 97.4
C=CCC[C@H](Cc1ccc(F)cc1)C(=O)OC[C@@H](NC(=O)[C@@H](CC=C)CC(=O)N[C@@H](CO)Cc1ccccc1)C(C)(C)C | nt | 31.0* | 1.0 | -1.4 | 105.9
COc1ccc(C(CNC(=O)Cc2c(F)cccc2Cl)N2CCCCC2)cc1 (stereo not given) | 23.0* | -0.1 | -5.2 | 7.0 | 87.9
COc1ccc(-c2nc(SC(CC(=O)NCCN3CCOCC3)c3cccs3)n[nH]2)cc1 (stereo not given) | -9.1 | -0.3 | 3.5 | -20.8 | 95.0
C(=N\Nc1nncc2ccccc12)/c1ccccn1 | 37.1* | -1.6 | 4.1 | -5.5 | 80.5
Cc1cc(C)nc(SCC(=O)NNC(=O)c2ccccc2C)n1 | -10.0 | -1.3 | 6.4 | -3.5 | 65.1*
COc1ccc(N=C2S/C(=C\c3ccc(Cl)c([N+](=O)[O-])c3)C(=O)N2CCN(C)C)cc1 | 41.3 | 1.8 | 23.0* | 32.6 | 99.9
CN1/C(=C\C(=O)COC(=O)CNC(=O)c2ccccc2F)C(C)(C)c2ccccc21 | 41.6 | -1.0 | 9.3 | 0.9 | 84.8
O=C(Oc1ccccc1)c1ccc(NC(=O)c2ccco2)cc1 | 20.1 | -8.2 | -3.0 | -10.3 | 111.3
COc1ccccc1C(=O)Nc1ccc(Br)c2cccnc12 | -3.3 | 21.1* | -1.5 | 12.3 | 98.8
Cc1ccc(/C=C(\C#N)c2nc3ccccc3[nH]2)s1 | -17.2 | 18.8* | 1.6 | -21.0 | 94.8
C=CCNCCCOc1ccc(Cl)cc1Br | 46.4* | -4.3 | 3.0 | 7.3 | 109.7
CN(C)c1ccc(C(=O)NNC(=O)Nc2ccccc2)cc1 | -11.5 | 0.7 | 6.9 | 1.4 | 92.3
O=C(CCC(=O)OCC(=O)c1ccc(F)cc1)NC1CCCCC1 | -7.1 | -1.2 | 0.3 | 8.5 | 101.2
Cc1ccccc1NC(=O)COc1coc(CN2CCCc3ccccc32)cc1=O | nt | 2.6 | -11.6 | 1.1 | 96.1
CCN(C(=O)CSc1nncs1)c1c(N)n(Cc2ccccc2)c(=O)[nH]c1=O | 9.3 | -1.0 | -1.9 | 3.6 | 125.6
COC(=O)c1cc(NC(=O)Nc2ccccc2)ccc1Cl | -0.6 | 39.4* | -2.8 | 6.4 | 98.4
O=C(CCN1CCN(C(c2ccccc2)c2ccccc2)CC1)N/N=C/c1ccc(O)cc1 | 28.1 | 6.7 | 4.6 | -7.7 | 105.0
Cc1cc(C)c(-c2cc(NC(=O)COC(=O)c3ccc(C#N)cc3)n(-c3ccccc3)n2)cc1C | 28.2 | -20.8 | -21.6 | -20.3 | 87.8
O=C(Nc1ccc(F)cc1)Nc1sccc1-c1nc2ccccc2s1 | nt | 30.5* | -4.9 | 12.4 | 114.6
Cc1c(C(=O)Nc2ccc3c(c2)OCO3)sc2nc(-c3ccccc3)cn12 | 13.4 | 26.5* | 7.8 | 4.9 | 96.7

Screening results: PubChem, several laboratories
